Test results published in the supplement of paper PMC6555819.

What follows are sequences tested on THRa homodimer (NR concentration 90 nM) (assay: PBM binding z-score (relative to random genomic background probes); higher = stronger binding; sequences stand for … in GC…GCGATTGACAGCGTAGAATGAAGG).
How it was run: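 For binding z-scores, the reference was random background probes on custom Agilent 4×180K protein-binding microarrays. These arrays were incubated 1 h with ligand-free nuclear receptor dimers in PBS pH 7.4, 2% milk, 0.02% Triton X-100, 1 mM DTT, 0.2 mg/mL BSA and 0.4 mg/ml salmon testes DNA. Fluorescence was scanned after antibody detection of each partner (one per run) and regression-normalized.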

Sequence | PBM binding z-score
CGTGAAAGTTCAAGGTAACGTAACAGAAAGCAGC | 0.878
CCGACTGGGGCAAAGATTACCATACTCAGTACGA | -0.518
TCTCGGAGGACGCGAAGGTCAGAGCTTTCCAGAG | 0.0235
ATATGTAGGTTATCGGGTCAGTCAGTTTGCGCAT | 2.08
CATACTAGGTCACGAAAGGTCAAAGTCGAATGAC | 2.91
TGAATGAGGTTAAAGATCAGGGAACGTGGCGTCG | 0.44
GTACCAAGGTCAATAGGTCGTTGATGAGTAGGCG | 1.77
TGTCAAGGTTCAAAGGTAACGTAAGTATCCACAC | -0.0609
TCTAGGTGGTCAAAGGTCACACACTCGAAATGCG | 1.74
ACAGACAGGTGAGGAAGGTAACTCAGGCTATCAT | 0.208
TCGAGTAGGTTAGTCGGGGCACTCAGCCAACATA | -0.252
CGTCAAATTTCAACTAAGGTAACGTAAAGCACGC | 1.89
AGTCAAAGTTCATCTAGGTTACGTAAGATATGCT | 0.553
AGTCAAAGTTCAGGAAGAGGTAACGTAAAGCACG | 0.341
CAGCCTAGGTTAGGGCCAGTATAGGAGGAACGTT | -0.75
GCGACTGGGGCATCATCAGGTTACCATAACTTAA | 1.31
TCTTGTAGTTCAATAGAGGTTAAGAAAGTGCGCT | 0.104
TCTTGTAGATCAGCAGTTTAAGAAAGCTGGCCAA | -0.319
AGAATGAGGTTATTAAGATTAGGGAATTGCGGTC | 0.933
TCGAGTAGGTTAGTCGGGGCTTTCAGCCAACATA | -0.892
GGCACGAGGGCAAGTTGATAGCAGAGTTTGATGG | 0.0135
ATAGAAAGGTCGTGAGGTGAGTATACAGAAAGGC | 1.99
